Assay [1] is described as follows: NCI Yeast Anticancer Drug Screen. Data for the rad50 strain (AID 155).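 Further: 0% = growth of vehicle-only cultures of the same strain.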 The following applies: S. cerevisiae rad50 strain growth inhibition, stronger effect = higher value. The procedure, abridged:
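A DNA repair-deficient yeast mutant serves as the test organism; compound-induced growth inhibition is calculated against vehicle-treated cells.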

Assay [2] can be described thus: NCI Yeast Anticancer Drug Screen. Data for the mec2-1 strain (AID 157). The following applies: S. cerevisiae mec2-1 strain, stronger effect = higher value. In short, it runs like this:
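Cells of the genetically defined mec2-1 yeast strain are incubated with test compound. Inhibition of growth is calculated against vehicle-treated controls.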

The nature of assay [3]: NCI Yeast Anticancer Drug Screen. Data for the sgs1 mgt1 strain (AID 161).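 Further: 0% = growth of cultures given vehicle only.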 The following applies: S. cerevisiae sgs1 mgt1 strain, stronger effect = higher value. The procedure, abridged: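 Inhibition of yeast growth, normalised to vehicle-treated controls, is reported for a strain bearing genetic alterations in DNA damage repair.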
Assay [4] in a line: NCI Yeast Anticancer Drug Screen. Data for the cln2 rad14 strain (AID 165).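 Further: 0% = growth equal to vehicle treated cultures.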 The following applies: S. cerevisiae cln2 rad14 strain, stronger effect = higher value. In short, it runs like this:
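The screen exposed genetically defined yeast (cln2 rad14) to test compounds and scored growth inhibition relative to vehicle-treated controls.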

Assay [5] can be described thus: NCI Yeast Anticancer Drug Screen. Data for the bub3 strain (AID 167). The following applies: S. cerevisiae bub3 mutant strain, stronger effect = higher value. In short, it runs like this:
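Inhibition values come from growth of compound-treated mutant yeast normalised to vehicle-treated controls.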

Assay [6] can be described thus: NCI Yeast Anticancer Drug Screen. Data for the mlh1 rad18 strain (AID 175). The following applies: S. cerevisiae mlh1 rad18 strain growth inhibition, stronger effect = higher value. In short, it runs like this:
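Compound-treated yeast growth, normalised to vehicle controls. Strain bears defined DNA repair mutations.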

Setting [7] is: at 5.0 µM (retest, dose inferred, filed as 0.5).
Setting [8] is: at 50.0 µM (retest, dose inferred, filed as 5.0).

This is part of a sample that, as a whole, favours compounds with a hit. Of some 79,000 tested, about 15% had one in any assay. A number with no mark means an inactive call. The source made the active and inactive calls. No stated cut-off is given here; in the data, active means growth inhibition above about 70%; inactive means the rest.

On to `O=C(c1ccccc1)N1CCN(c2cccc(Cl)c2)CC1`, for which the growth inhibition was 0% in assay [1] (setting [7]); 2% in assay [1] (setting [8]); 29.2% in assay [1] (at 50.0 µM); 0% in assay [2] (setting [7]); 2% in assay [2] (setting [8]); 0.45% in assay [2] (at 50.0 µM). The growth inhibition in assay [3] (setting [7]) is -2%; in assay [3] (setting [8]) it was 8%; in assay [3] (at 50.0 µM) it was 12.7%; in assay [4] (setting [7]), -1%; in assay [4] (setting [8]), 10%; in assay [4] (at 50.0 µM), -26.1%. Further, the growth inhibition is 9% in assay [5] (setting [7]); 93% (active) in assay [5] (setting [8]); 77.4% (active) in assay [5] (at 50.0 µM); 1% in assay [6] (setting [7]); 12% in assay [6] (setting [8]); 16.3% in assay [6] (at 50.0 µM).
With `CN(Cc1cnc2nc(N)nc(N)c2n1)c1ccc(C(=O)NC(CCC(=O)O)C(=O)O)c(Cl)c1Cl` (stereo not given), the growth inhibition in assay [1] (setting [7]) is -4%; in assay [1] (setting [8]) it was 79% (active); in assay [1] (at 50.0 µM) it was 94.2% (active); in assay [2] (setting [7]) it was 41%; in assay [2] (setting [8]), 98% (active); in assay [2] (at 50.0 µM), 98.2% (active). Also, the growth inhibition in assay [3] (setting [7]) is -5%; in assay [3] (setting [8]), 55%; in assay [3] (at 50.0 µM), 85.5% (active); in assay [4] (setting [7]), -8%; in assay [4] (setting [8]), -13%; in assay [4] (at 50.0 µM) it was -11.2%. In addition, the growth inhibition in assay [5] (setting [7]) is -21%; in assay [5] (setting [8]), 64%; in assay [5] (at 50.0 µM), 77.5% (active); in assay [6] (setting [7]) it was 13%; in assay [6] (setting [8]), 82% (active); in assay [6] (at 50.0 µM), 88.2% (active).
On to `COC1=CC(=O)c2ncccc2C1=O`, for which the growth inhibition in assay [1] (setting [7]) was 13%; in assay [1] (setting [8]), 92% (active); in assay [1] (at 50.0 µM), 91.8% (active); in assay [2] (setting [7]), 6%; in assay [2] (setting [8]) it was 83% (active); in assay [2] (at 50.0 µM) it was 78.5% (active). The growth inhibition in assay [3] (setting [7]) was 8%; in assay [3] (setting [8]), 81% (active); in assay [3] (at 50.0 µM), 84.8% (active); in assay [4] (setting [7]), -3%; in assay [4] (setting [8]), 93% (active); in assay [4] (at 50.0 µM) it was 89.2% (active). Moreover, the growth inhibition is 2% in assay [5] (setting [7]); 81% (active) in assay [5] (setting [8]); 46.6% in assay [5] (at 50.0 µM); 9% in assay [6] (setting [7]); 93% (active) in assay [6] (setting [8]); 95.1% (active) in assay [6] (at 50.0 µM).
Consider `O=[N+]([O-])c1ccc(Sc2ccc([N+](=O)[O-])o2)cc1`, for which the growth inhibition was 95% (active) in assay [1] (setting [7]); 99% (active) in assay [1] (setting [8]); 13.9% in assay [1] (at 50.0 µM); 94% (active) in assay [2] (setting [7]); 100% (active) in assay [2] (setting [8]); 16.5% in assay [2] (at 50.0 µM). The growth inhibition in assay [3] (setting [7]) was 95% (active); in assay [3] (setting [8]) it was 100% (active); in assay [3] (at 50.0 µM), 52.1%; in assay [4] (setting [7]), 89% (active); in assay [4] (setting [8]), 99% (active); in assay [4] (at 50.0 µM) it was -9.05%. In addition, the growth inhibition in assay [5] (setting [7]) is 98% (active); in assay [5] (setting [8]) it was 99% (active); in assay [5] (at 50.0 µM), 60.7%; in assay [6] (setting [7]) it was 97% (active); in assay [6] (setting [8]), 99% (active); in assay [6] (at 50.0 µM) it was 59.8%.
As to `Fc1ccc(CN2COc3c(ccc4cccnc34)C2)cc1`, the growth inhibition was -5% in assay [1] (setting [7]); 32% in assay [1] (setting [8]); 59.4% in assay [1] (at 50.0 µM); -2% in assay [2] (setting [7]); 17% in assay [2] (setting [8]); 27.1% in assay [2] (at 50.0 µM). The growth inhibition was 2% in assay [3] (setting [7]); 34% in assay [3] (setting [8]); 62.4% in assay [3] (at 50.0 µM); 3% in assay [4] (setting [7]); 70% (active) in assay [4] (setting [8]); 41.2% in assay [4] (at 50.0 µM). For the same molecule, the growth inhibition in assay [5] (setting [7]) was -5%; in assay [5] (setting [8]), 50%; in assay [5] (at 50.0 µM), 77% (active); in assay [6] (setting [7]) it was -1%; in assay [6] (setting [8]) it was 57%; in assay [6] (at 50.0 µM), 9.45%.
For `Cc1cc(O)c2c(c1)OC1(C)CCC3C(C)(C)CCCC34COC2C14` (stereo not given), the growth inhibition is 18% in assay [1] (setting [7]); 97% (active) in assay [1] (setting [8]); 89.5% (active) in assay [1] (at 50.0 µM); 16% in assay [2] (setting [7]); 98% (active) in assay [2] (setting [8]); 87.5% (active) in assay [2] (at 50.0 µM). In addition, the growth inhibition was 17% in assay [3] (setting [7]); 98% (active) in assay [3] (setting [8]); 90.6% (active) in assay [3] (at 50.0 µM); 27% in assay [4] (setting [7]); 98% (active) in assay [4] (setting [8]); 88.5% (active) in assay [4] (at 50.0 µM). The growth inhibition in assay [5] (setting [7]) was 6%; in assay [5] (setting [8]), 98% (active); in assay [5] (at 50.0 µM), 85.5% (active); in assay [6] (setting [7]), 33%; in assay [6] (setting [8]), 97% (active); in assay [6] (at 50.0 µM) it was 88.6% (active).
`O=C1OC(CC(=O)c2ccc(Cl)cc2Cl)C(Cl)=C1Cl` (stereo not given): the growth inhibition in assay [1] (setting [7]) is 0%; in assay [1] (setting [8]) it was 20%; in assay [1] (at 50.0 µM), 51%; in assay [2] (setting [7]) it was 8%; in assay [2] (setting [8]), 32%; in assay [2] (at 50.0 µM), 53.4%. Moreover, the growth inhibition in assay [3] (setting [7]) is 4%; in assay [3] (setting [8]) it was 50%; in assay [3] (at 50.0 µM), 93% (active); in assay [4] (setting [7]), 1%; in assay [4] (setting [8]), 6%; in assay [4] (at 50.0 µM) it was 78.4% (active). For the same molecule, the growth inhibition was -7% in assay [5] (setting [7]); 10% in assay [5] (setting [8]); 58.5% in assay [5] (at 50.0 µM); -1% in assay [6] (setting [7]); 41% in assay [6] (setting [8]); 97.3% (active) in assay [6] (at 50.0 µM).
As for `N#CC(C#N)=Cc1ccc(Oc2ccccc2)cc1`, the growth inhibition is 2% in assay [1] (setting [7]); 31% in assay [1] (setting [8]); 88.2% (active) in assay [1] (at 50.0 µM); -21% in assay [2] (setting [7]); 54% in assay [2] (setting [8]); 82.1% (active) in assay [2] (at 50.0 µM). Besides, the growth inhibition in assay [3] (setting [7]) is 13%; in assay [3] (setting [8]), 56%; in assay [3] (at 50.0 µM), 58.9%; in assay [4] (setting [7]), 25%; in assay [4] (setting [8]) it was 62%; in assay [4] (at 50.0 µM) it was 66.3%. For the same molecule, the growth inhibition in assay [5] (setting [7]) is -6%; in assay [5] (setting [8]) it was 90% (active); in assay [5] (at 50.0 µM), 83.7% (active); in assay [6] (setting [7]) it was 2%; in assay [6] (setting [8]), 77% (active); in assay [6] (at 50.0 µM), 73.9% (active).
Regarding `O=C1C(Cl)=C(Cl)C(=O)C2=C1CC(Cl)C(Cl)C2` (stereo not given), the growth inhibition in assay [1] (setting [7]) was 87% (active); in assay [1] (setting [8]), 98% (active); in assay [1] (at 50.0 µM), 99.3% (active); in assay [2] (setting [7]), 90% (active); in assay [2] (setting [8]), 99% (active); in assay [2] (at 50.0 µM) it was 99.3% (active). Further, the growth inhibition in assay [3] (setting [7]) was 91% (active); in assay [3] (setting [8]), 97% (active); in assay [3] (at 50.0 µM), 99.5% (active); in assay [4] (setting [7]) it was 37%; in assay [4] (setting [8]) it was 99% (active); in assay [4] (at 50.0 µM), 99% (active). For the same molecule, the growth inhibition in assay [5] (setting [7]) was 96% (active); in assay [5] (setting [8]) it was 98% (active); in assay [5] (at 50.0 µM), 99.3% (active); in assay [6] (setting [7]), 95% (active); in assay [6] (setting [8]), 99% (active); in assay [6] (at 50.0 µM), 99.2% (active).
As to `Oc1c(Cl)cc(C(c2cc(Cl)c(O)c(Cl)c2)C(c2cc(Cl)c(O)c(Cl)c2)c2cc(Cl)c(O)c(Cl)c2)cc1Cl`, the growth inhibition is 99% (active) in assay [1] (setting [7]); 98% (active) in assay [1] (setting [8]); 92.5% (active) in assay [1] (at 50.0 µM); 99% (active) in assay [2] (setting [7]); 98% (active) in assay [2] (setting [8]); 95.8% (active) in assay [2] (at 50.0 µM). Moreover, the growth inhibition in assay [3] (setting [7]) is 99% (active); in assay [3] (setting [8]), 98% (active); in assay [3] (at 50.0 µM), 42.8%; in assay [4] (setting [7]) it was 98% (active); in assay [4] (setting [8]), 98% (active); in assay [4] (at 50.0 µM), 92% (active). In addition, the growth inhibition was 99% (active) in assay [5] (setting [7]); 98% (active) in assay [5] (setting [8]); 93.9% (active) in assay [5] (at 50.0 µM); 99% (active) in assay [6] (setting [7]); 98% (active) in assay [6] (setting [8]); 96.8% (active) in assay [6] (at 50.0 µM).

The record behind these values is PubChem BioAssay (NCI).
